Results reported in the supplement of paper PMC9262897, “Low-cost anti-mycobacterial drug discovery using engineered E. coli” (Nature Communications, 2022).
± gives the standard deviation of the averaged measurements.

Test system: E. coli TESEC Mtb Alr
Experiment: growth (OD600 after 10 h); higher = more growth (less inhibition)
Settings: compound 0.1 mM
Protocol: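 TESEC Mtb Alr E. coli, or the Alr+ wild-type control, in 384-well plates with Prestwick library compounds at 0.1 mM and 1% DMSO, across arabinose induction levels of 1E3 to 1E7 nM. Growth is read as OD600 after 10 h at 37 °C in triplicate biological replicates.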

[1] = arabinose 1000 nM, raw OD600 reference: median of DMSO wells 0.294, cell-free background 0.041
[2] = arabinose 10000 nM, raw OD600 reference: median of DMSO wells 0.264, cell-free background 0.041
[3] = arabinose 100000 nM, raw OD600 reference: median of DMSO wells 0.201, cell-free background 0.041
[4] = arabinose 1000000 nM, raw OD600 reference: median of DMSO wells 0.193, cell-free background 0.041
[5] = arabinose 10000000 nM, raw OD600 reference: median of DMSO wells 0.146, cell-free background 0.041

Structure (SMILES) | growth [1] | growth [2] | growth [3] | growth [4] | growth [5]
C[C@]12CC[C@H](O)C[C@H]1CC[C@@H]1[C@@H]2CC[C@]2(C)[C@@H](C3=CC(=O)OC3)CC[C@]12O [Digitoxigenin] | 0.197 ± 0.0049 | 0.251 ± 0.0094 | 0.117 ± 0.0044 | 0.0923 ± 0.0033 | 0.126 ± 0.0021
C[C@@H]1C[C@@H]([C@H](O)CC2CC(=O)NC(=O)C2)C(=O)[C@@H](C)C1 [Cycloheximide] | 0.314 ± 0.018 | 0.268 ± 0.006 | 0.195 ± 0.009 | 0.186 ± 0.011 | 0.157 ± 0.0081
CCC1(CC)C(=O)C=CNC1=O [Pyrithyldione] | 0.295 ± 0.026 | 0.289 ± 0.0059 | 0.207 ± 0.017 | 0.2322 ± 0.0018 | 0.152 ± 0.0058
C#C[C@]1(O)CC[C@H]2[C@@H]3CCC4=CC(=O)CCC4=C3C=C[C@@]21CC [Gestrinone] | 0.195 ± 0.02 | 0.18 ± 0.0068 | 0.173 ± 0.0028 | 0.105 ± 0.011 | 0.134 ± 0.0068
C#C[C@]1(O)CC[C@H]2[C@@H]3CCC4=CC(=O)CC[C@]4(C)[C@H]3CC[C@@]21C [Ethisterone] | 0.28 ± 0.01 | 0.2589 ± 0.0022 | 0.21 ± 0.015 | 0.172 ± 0.0021 | 0.1381 ± 0.001
C[N+]1(C)CCOC(O)(c2ccc(-c3ccc(C4(O)C[N+](C)(C)CCO4)cc3)cc2)C1 (stereo not given) [Hemicholinium bromide] | 0.298 ± 0.02 | 0.276 ± 0.0044 | 0.229 ± 0.025 | 0.1741 ± 0.00078 | 0.195 ± 0.0053
NCCCNCCSP(=O)(O)O [Amifostine] | 0.297 ± 0.011 | 0.273 ± 0.0058 | 0.253 ± 0.011 | 0.196 ± 0.013 | 0.145 ± 0.0044
O=C(NCNC(=O)NC1C(=O)NC(=O)N1CO)NC1C(=O)NC(=O)N1CO (stereo not given) [Imidurea] | 0.2874 ± 0.0013 | 0.289 ± 0.0059 | 0.193 ± 0.036 | 0.231 ± 0.022 | 0.135 ± 0.0032
